# This is part of a sample that, as a whole, favours compounds with a hit. Of some 83,000 tested, about 20% had one in any assay.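 A percent growth of 40 corresponds to 60% growth inhibition; 0 means no net growth; -100 means all cells died. Active threshold: below 10.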 Unmarked numbers belong to inactive results. Activity calls are given as the source filed them.
# Assays:
# Assay in all cases: NCI-60 one-dose screen, 48 h (100 = growth as untreated, 0 = no growth, -100 = all killed)
# Conditions in all cases: 10 µM unless noted
# SR leukemia = test system: SR leukemia
# RPMI-8226 leukemia = test system: RPMI-8226 leukemia
# OVCAR-8 ovarian = test system: OVCAR-8 ovarian
# OVCAR-5 ovarian = test system: OVCAR-5 ovarian
# OVCAR-4 ovarian = test system: OVCAR-4 ovarian
# SK-OV-3 ovarian = test system: SK-OV-3 ovarian
# IGROV1 ovarian = test system: IGROV1 ovarian
# OVCAR-3 ovarian = test system: OVCAR-3 ovarian
# HS 578T breast = test system: HS 578T breast
# NCI/ADR-RES ovarian = test system: NCI/ADR-RES ovarian
# T-47D breast = test system: T-47D breast
# BT-549 breast = test system: BT-549 breast
# MDA-MB-435 melanoma = test system: MDA-MB-435 melanoma
# SW-620 colon = test system: SW-620 colon
# MCF7 breast = test system: MCF7 breast
# HCT-116 colon = test system: HCT-116 colon
# HCC-2998 colon = test system: HCC-2998 colon
# KM12 colon = test system: KM12 colon
SMILES,growth (SR leukemia),growth (RPMI-8226 leukemia),growth (OVCAR-8 ovarian),growth (OVCAR-5 ovarian),growth (OVCAR-4 ovarian),growth (SK-OV-3 ovarian),growth (IGROV1 ovarian),growth (OVCAR-3 ovarian),growth (HS 578T breast),growth (NCI/ADR-RES ovarian),growth (T-47D breast),growth (BT-549 breast),growth (MDA-MB-435 melanoma),growth (SW-620 colon),growth (MCF7 breast),growth (HCT-116 colon),growth (HCC-2998 colon),growth (KM12 colon)
NCCn1cc(-c2nc(-c3c[nH]c4ncccc34)cs2)c2ccccc21,62.6%,78.1%,86.7%,102%,68.2%,82.2%,50.2%,90.8%,84.4%,98.1%,22.6%,98.9%,98.3%,96.1%,60.4%,94.5%,93.8%,–
NC(Cc1ccc(O)cc1)C(=O)N/N=C/c1ccccc1O (stereo not drawn),82.5%,103%,96.2%,110%,90.1%,113%,92.8%,103%,107%,102%,98.1%,95.4%,108%,107%,96.2%,97.2%,100%,97.6%
CCOC(=O)c1ccc2c(c1)[n+](=O)c(C(=O)C1CCCS1)c(C(F)(F)F)n2[O-] (stereo not drawn),-42.8% (active),-45.3% (active),-36.4% (active),-79.8% (active),-83.3% (active),-97.6% (active),-60.3% (active),-96.6% (active),-10.8% (active),-70.4% (active),-70.5% (active),-93.4% (active),-80.5% (active),-82.4% (active),-68.1% (active),-96.2% (active),-89% (active),–
Cc1ccc(S(=O)(=O)Nc2ccc(-c3cc(-c4cccc(F)c4)c(C#N)c(=O)[nH]3)cc2)cc1,54.9%,19.4%,80.1%,99.9%,67%,99.7%,73.1%,82.6%,89.7%,90.7%,41.9%,74.7%,96.3%,73.5%,16.9%,8.61% (active),104%,72.9%
N#C/C(=C\c1ccc(-c2cccc(C(F)(F)F)c2)o1)c1nc(-c2ccco2)cs1,99.6%,45.8%,99.8%,60.2%,16.8%,112%,57.5%,100%,102%,97.1%,-17.6% (active),97%,102%,104%,22.4%,91.7%,29.5%,–
COc1cccc(-c2nn(-c3ccccc3)cc2-c2ccnc(NCCNS(=O)(=O)c3ccccc3)c2)c1,12.7%,19.1%,27.7%,72.3%,39.3%,43.3%,33.6%,42.6%,46.7%,23.3%,4.18% (active),36.5%,10.7%,43.9%,14.9%,29.4%,26.8%,21.7%
COc1ccc(-c2nc(SCC(=O)Nc3ccc(C(C)=O)cc3)[nH]c(=O)c2C#N)cc1,97.5%,114%,91%,97.3%,108%,79.5%,106%,108%,115%,108%,89.4%,82.2%,111%,112%,97.5%,76.3%,105%,101%
COc1ccc(C2CC(=O)c3c(nc4ccc(Cl)cc4c3N)C2)cc1 (stereo not drawn),88.7%,103%,107%,95.4%,102%,117%,99.7%,112%,115%,105%,109%,102%,93.6%,106%,95.6%,100%,111%,103%
Cc1ccc(Cc2cnc(NC(=O)/C=C/c3cccc(C)c3)s2)cc1,13.2%,3.37% (active),21%,20.9%,12.9%,15.7%,18.3%,-41.4% (active),6.83% (active),-36.5% (active),39.8%,-5.4% (active),-44.7% (active),17%,14.6%,2.53% (active),12.4%,16.1%
Clc1cc(Cl)cc(Nc2ccc3c(OCCCN4CCOCC4)cccc3n2)c1,6.22% (active),11.1%,81.8%,49.3%,65.3%,75.8%,72.9%,64.8%,35.9%,60.9%,60.4%,72.7%,57.4%,-41.9% (active),21.6%,27.5%,36.7%,-51.2% (active)
Cc1cc(C)n(Cc2cc(C(C)(C)C)cc(C(C)(C)C)c2)c(=O)c1C#N,84%,93.7%,93.4%,83.8%,90.4%,87%,96.8%,106%,81.6%,96.7%,79.3%,88.5%,102%,101%,88.4%,79.3%,116%,97.5%
COc1cc(/C=C/c2cc(/C=C/c3ccc(O)c(OC)c3)n(-c3ccccc3)c(=O)n2)ccc1O,30.7%,50.7%,79.1%,113%,61.3%,90.7%,87%,72.3%,69.6%,97.7%,71.4%,56.9%,73.1%,78.4%,40.8%,55.6%,104%,63.2%
NC1(N)C=CC2=C(C=C1)C1(N)C3=C(C=CC(N)(N)C=C3)N2C2(N)C3=C(C=CC(N)(N)C=C3)N1C1=C2C=CC(N)(N)C=C1,79.2%,18.6%,90.5%,105%,90.7%,102%,94.8%,97.8%,81.6%,82.9%,74.5%,52.4%,89.8%,95.4%,76.2%,90.2%,105%,93.6%
Cn1c(=O)c2c(ncn2CCC(=O)Nc2ccc(F)cc2)n(C)c1=O,105%,97.2%,108%,103%,111%,85%,112%,107%,103%,106%,94.1%,90.3%,110%,106%,100%,87.7%,115%,103%
N#CC1=C(N)Oc2c(c(N)nn2-c2ccccc2)C1c1ccc(Cl)cc1Cl (stereo not drawn),97.3%,94.4%,96.9%,98.2%,95.7%,92.5%,101%,110%,101%,100%,77.6%,97.8%,103%,100%,98.3%,94.4%,106%,99.3%
CN(C)CCCC1(c2ccc(F)cc2)OCc2cc(-c3ccc(C(F)(F)F)nc3)ccc21 (stereo not drawn),11.9%,69.2%,83.6%,85.5%,66.4%,80.3%,66.5%,84.6%,61.9%,84.1%,66.5%,94.7%,67.9%,83.5%,56.7%,58.4%,31.8%,80.2%
COc1ccc(OC)c(-c2c(C#N)c(-c3ccco3)nc3c2c(-c2ccccc2)nn3-c2ccccc2)c1,101%,96.7%,96.2%,95.5%,103%,95.8%,88.9%,112%,86.2%,93.8%,84%,108%,106%,95.8%,94.7%,87.8%,105%,106%
